Only a selection was taken, and hits are over-represented in it overall.
MARV entry inh – blocks Marburg virus binding to or entry into cells. Marburg virus pseudotyped entry inhibition, cell reporter. Potency, µM (series often up to 37.8 µM), without a hit: at the top dose activity change, negative = inhibition, actives largely listed as inhibitors. 300,000 tested, 1.8% active; calls by dose curve; tested in HEK293 cells; further: potency means the concentration at half of the fitted maximal effect; on the % scale 0 is the no-effect control and ±100 the full control effect
Cycloheximide cs – counter-screen for Shiga toxin inhibitors: cycloheximide protein synthesis inhibition; cell reporter, cycloheximide protein synthesis inhibition counterscreen; max response, %; 300,000 tested, 12% active; AID 2314; in the data active means max response mostly above about 13%, no sharp cut-off; inactive means mostly below about 14%; further: read at 38.3 µM for the half of the compounds with a filed dose; 0% is about no effect
AMA1-RON2 inh – inhibitors of Plasmodium falciparum AMA1-RON2 interaction. 360,000 tested, 0.2% active. AID 720542. Potency, µM (highest dose often 58.2 µM), without a hit: at the highest dose activity change, negative = inhibition, most hits filed as inhibitors. AlphaScreen AMA1-biotinylated RON2 peptide binding; active means well fitted inhibition curve with a large enough effect; inconclusive means small, poorly fitted or top-dose-only effect; inactive means no such curve, though single readings can be large or run the other way;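 further: potency means the concentration at half of the fitted maximal effect; 0% = vehicle wells and -100% = peptide control; nearly all actives have a fitted effect of over 45% in size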
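AMA1 (3D7) with his tag at 25 nM final met compounds first, then biotinylated RON2 peptide at 25 nM; detection used donor plus acceptor beads, 10 µg/mL apiece, read by AlphaScreen after 30 min at room temperature.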
Lassa entry inh – inhibitors of Lassa virus binding or cell entry; Lassa virus pseudotype entry inhibition, cell reporter; Potency, µM (doses to about 37.9 µM), for the others: top-dose activity change, negative = inhibition, usual class: inhibitors; 300,000 tested, 1.2% active; AID 540256; calls by dose curve; tested in HEK293 cells; further: potency means the concentration at half of the fitted maximal effect; on the % scale 0 is the no-effect control and ±100 the full control effect; nearly all actives have a fitted effect of over 50% in size
Shiga toxin inh – inhibitors of Shiga toxin in Vero cells. inhibition, % at 38.7 µM. 290,000 tested, 9.2% active. Vero cells, Shiga toxin protein synthesis inhibition reporter; in the data active means inhibition mostly above about 28%, no sharp cut-off; inactive means mostly below about 43%; further: 0% is about no effect
The depositor's hits bear a star; i = inactive; ? = inconclusive; · = no result given; [ ] = remark or other dose.

SMILES	MARV entry inh	Cycloheximide cs	AMA1-RON2 inh	Lassa entry inh	Shiga toxin inh
CCCCCN(C(=O)CCC(=O)OCC(=O)N1C(C)CCCC1C)c1c(N)n(CCCC)c(=O)[nH]c1=O (centres undefined)	?	1	-10%	4%	23
Brc1ccc(-c2nnc(-c3ccc4c(c3)OCO4)o2)o1	-29%	35*	-4%	-16%	111*
CC(=O)Nc1cccc(NC(=O)c2cccc(Cl)c2)c1	·	·	-3%	·	·
Cc1ccc(N2C(=O)C[C@H](Cn3nc(C)cc3C)C2=O)cc1	-1%	·	·	·	·
O=C(CCC1CCN(C(=O)CC2=CCCCC2)CC1)NCc1ccc(F)cc1	·	·	15%	·	·
COc1ccc(CNc2oc(COc3cccc(C)c3)nc2C#N)cc1	-6%[46.1 µM]	·	·	-19%[46.1 µM]	·
COc1cc(Nc2c3c(nc4ccccc24)CCCC3)cc(OC)c1OC	4.5µM*	-3	-7%	-19%[46.1 µM]	-4
C#CCN(C[C@@H](CC(C)C)NC(=O)OC(C)(C)C)S(=O)(=O)c1ccc(Br)cc1F	·	·	0%	·	·
CC1CCN(C(=O)CCCC(=O)N2CCC(C)CC2)CC1	·	19	4%	·	24*
CC(=Nc1ccc(C)c(C)c1)C1=C(O)CCC1=O	?	61*	0%	0%	140*
CC(/C=N/NC(=O)c1cc(C(C)(C)C)[nH]n1)=C\c1ccccc1	?	2	-1%	?	11
COc1cc(NC(=O)c2cc(C(C)C)on2)c(OC)cc1Cl	15µM*	13*	-4%	?	32
CC(C)c1ccccc1OCC(=O)Nc1ccc2[nH]ncc2c1	-6%[46.1 µM]	7	-3%	?	0
CCOC(=O)C1=CN(CCC=C(C)C)C(=O)N(C(C)=O)C1c1ccccc1 (centres undefined)	57%[14.2 µM]	·	·	·	·
COc1cccc(OC)c1C(=O)Nc1nc2ccc(S(C)(=O)=O)cc2s1	?	-3	60%	?	-14
COc1ccccc1OCCNC(=O)c1ccc2c(c1)OCCO2	-29%	·	-22%	-20%	·
CCN(CC)C(=O)CCCOc1ccc(Cl)cc1Cl	7%	33	-9%	15%	91*
Cc1sc(NC(=O)CCl)c(C(=O)c2ccccc2)c1C	2%	12*	-10%	?	-7
Fc1ccccc1CNCCc1ccc2c(c1)OCO2	·	3	-27%	·	23
C=CCn1c(O)c(C(CC)=Nc2ccc(N(CC)CC)cc2)c(=O)[nH]c1=O	-1%	-2	-1%	3.3µM*	-3
COc1cccc(NC(=O)Nc2ccc(C)c(Cl)c2)c1	1%[46.1 µM]	45*	15%	23%	78*
CCNC(=O)C[C@@H]1C=C[C@@H](NS(=O)(=O)c2ccc(F)cc2)[C@@H](CO)O1	·	·	-3%	·	·
O=C(Nc1ccccc1F)c1ccc2snnc2c1	·	38*	0%	·	60*
COc1ccccc1NC(=O)C1=C(C)NC(=O)NC1c1ccc(C)cc1 (centres undefined)	·	-2	5%	·	-9
CO/N=C/CC(=O)c1cnc(-c2ccc(Cl)cc2)s1	2%[46.1 µM]	22*	-15%	?	73*
SMILES	MARV entry inh	Cycloheximide cs	AMA1-RON2 inh	Lassa entry inh	Shiga toxin inh
C=CCC1(CC=C)CCCN1C(=O)C1CCC(=O)N(CCc2ccccc2)C1 (centres undefined)	?	77*	-4%	?	102*
CCOC(=O)c1ccc2c(c1)nc(COc1ccc3ccccc3c1)n2CC	4.6µM*	-1	-27%	?	-12
Cc1cc(C(=O)COc2ccc(Cl)cc2Br)c(C)n1C	?	22*	?	?	41
Cn1c(-c2ccc(F)cc2)cnc1NCc1ccc(C#N)cc1	9%	-2	?	-15%	-17
COc1ccc(C(=O)Nn2c(SCC(=O)NCC3CCCO3)nc3ccccc3c2=O)cc1 (centres undefined)	?	-2	7%	7.3µM*	-10
COc1cc(C(=O)Nc2ccc(C(F)(F)F)cc2)ccc1OCC(=O)N1CCOCC1	19%[46.1 µM]	·	-12%	-3%	·
C[C@]1(O)CC(=O)C=C[C@H]1Nc1ccccc1	·	·	7%	·	·
CCN(CC)S(=O)(=O)c1ccc2c(c1)N(CC(=O)N1CCCC1)C(=O)CO2	?	-3	3%	-16%[46.1 µM]	-3
COc1ccc(C(=O)/C=C/N(C)C)cc1	?	20*	-3%	-16%	-24
O=C(NC1=NCCS1)c1ccc(OCC2CCCO2)cc1 (centres undefined)	?	30*	74%	?	51*
Cc1cnc(C(=O)Nc2ccc(OC(F)(F)F)cc2)cn1	·	27*	-3%	·	48*
CC1CCCN(C(=O)CSc2nc3ncccc3[nH]2)C1 (centres undefined)	14%[46.1 µM]	15*	9%	-7%	33*
COC(=O)C/C=C/[C@@H](C)[C@@H](/C=N/OC[C@@H](O)COCc1ccco1)NS(=O)(=O)c1ccc(C)cc1	21%[14.2 µM]	·	·	·	·
CSc1nsc(SC)c1C(=O)Nc1ccc(C(C)(C)C)cc1	11µM*	10	6%	9%[46.1 µM]	53*
CCCC(=O)Nc1cc(OC)c(NC(=S)Nc2ccc(CC)cc2)cc1OC	?	·	12%	?	·
COc1cccc(C(C)N(C)Cc2nc(COc3ccccc3)no2)c1 (centres undefined)	·	-4	16%	·	25
CCOc1ccc(C(=O)NCCc2ccccc2)cc1	?	24*	0%	8.2µM*	32
O=C(Nc1cnccn1)c1ccncc1	3%	1	2%	9%	-2
CC(=O)OC(C)(C)/C=C/C(=O)C(C)(O)C1C(O)CC2(C)C3CC=C4C(CC(O)C(=O)C4(C)C)C3(C)C(=O)CC12C (centres undefined)	?	·	6%	0.13µM*	·
Cc1nn(CC(=O)NCc2ccc(-n3cccn3)cc2)c(C)c1[N+](=O)[O-]	25%	-4	0%	-4%	-3
Cc1nc(-c2cccc(NS(C)(=O)=O)c2)cs1	12%	1	2%	6%	33
N#Cc1ccccc1NC(=S)NC(=O)C1CCC1	3%[46.1 µM]	-2	94%	-2%[46.1 µM]	2
O=C(Nc1cccc(F)c1)c1sc(Cl)nc1-c1ccccc1	6%	-2	9%	-2%	-6
OC(CN1CCC(Cc2ccccc2)CC1)c1ccccc1 (centres undefined)	·	5	1%	·	-19
O=C(O)CCCC(=O)N1CCCC1	?	-3	6%	4%	-2
SMILES	MARV entry inh	Cycloheximide cs	AMA1-RON2 inh	Lassa entry inh	Shiga toxin inh
Cc1c(C)c2c(OCC(=O)N3CCC(C(N)=O)CC3)cc3c(c2oc1=O)CCC(C)(C)O3	·	2	7%	·	-4
O=C(COC(=O)c1cccs1)Nc1ccccc1	1%	51*	1%	8%	109*
CCCCCOc1ccc(CSCCNC(=S)Nc2ccccc2)cc1	3%	24*	0%	-16%	62
Cc1cc(C(=O)N/N=C/c2c(C)nn(-c3ccccc3)c2C)n[nH]1	5%[46.1 µM]	18*	66%	-17%[46.1 µM]	55*
C=CCOc1cccc(/C=C/c2nc3ccccc3c(=O)[nH]2)c1	·	41*	-16%	·	71*
COC(C(=O)Nc1ccc(Br)cc1F)c1ccccc1 (centres undefined)	·	10	16%	·	10
Cc1cccc(N2CCN(C(=O)c3c(Cl)cnn3C)CC2)c1C	?	-3	5%	11µM*	-29

Screens from PubChem BioAssay.
